Experimental data published in PubChem BioAssay.
Calls of active or inactive are those of the source. Unless noted, the rule behind the calls is not given here.

Tests used:
[1] = anti-His antibody binders, primary screen, artefact control for SMM control protein annotation, biochemical, small-molecule microarray, 635 nm fluorescence (AID 1128); conditions: anti-His Alexa647 antibody binding, higher = more signal;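 note: score merges feature fluorescence with signal-to-noise for each printed compound spot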
[2] = system: Human papillomavirus type 1a E7 protein (residues 1-88); assay: HPV1a E7 small-molecule binders, primary screen, biochemical, small-molecule microarray, residues 1-88, 635 nm (AID 1129); conditions: small-molecule microarray binding, fluorescence 635 nm; higher = more signal
[3] = target: Focal adhesion kinase 1 (Homo sapiens) (UniProt Q05397); assay: small-molecule microarray binders of FAK, primary screen, biochemical, 635/667 nm fluorescence, BSA, DTT (AID 1130); conditions: PTK2 binding, 635 nm fluorescence, higher = more signal;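 note: composite of spot emission at 667 nm and signal to noise over triplicate slides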
Focal adhesion kinase 1 (Homo sapiens), sequence (Q05397 whole entry, looked up): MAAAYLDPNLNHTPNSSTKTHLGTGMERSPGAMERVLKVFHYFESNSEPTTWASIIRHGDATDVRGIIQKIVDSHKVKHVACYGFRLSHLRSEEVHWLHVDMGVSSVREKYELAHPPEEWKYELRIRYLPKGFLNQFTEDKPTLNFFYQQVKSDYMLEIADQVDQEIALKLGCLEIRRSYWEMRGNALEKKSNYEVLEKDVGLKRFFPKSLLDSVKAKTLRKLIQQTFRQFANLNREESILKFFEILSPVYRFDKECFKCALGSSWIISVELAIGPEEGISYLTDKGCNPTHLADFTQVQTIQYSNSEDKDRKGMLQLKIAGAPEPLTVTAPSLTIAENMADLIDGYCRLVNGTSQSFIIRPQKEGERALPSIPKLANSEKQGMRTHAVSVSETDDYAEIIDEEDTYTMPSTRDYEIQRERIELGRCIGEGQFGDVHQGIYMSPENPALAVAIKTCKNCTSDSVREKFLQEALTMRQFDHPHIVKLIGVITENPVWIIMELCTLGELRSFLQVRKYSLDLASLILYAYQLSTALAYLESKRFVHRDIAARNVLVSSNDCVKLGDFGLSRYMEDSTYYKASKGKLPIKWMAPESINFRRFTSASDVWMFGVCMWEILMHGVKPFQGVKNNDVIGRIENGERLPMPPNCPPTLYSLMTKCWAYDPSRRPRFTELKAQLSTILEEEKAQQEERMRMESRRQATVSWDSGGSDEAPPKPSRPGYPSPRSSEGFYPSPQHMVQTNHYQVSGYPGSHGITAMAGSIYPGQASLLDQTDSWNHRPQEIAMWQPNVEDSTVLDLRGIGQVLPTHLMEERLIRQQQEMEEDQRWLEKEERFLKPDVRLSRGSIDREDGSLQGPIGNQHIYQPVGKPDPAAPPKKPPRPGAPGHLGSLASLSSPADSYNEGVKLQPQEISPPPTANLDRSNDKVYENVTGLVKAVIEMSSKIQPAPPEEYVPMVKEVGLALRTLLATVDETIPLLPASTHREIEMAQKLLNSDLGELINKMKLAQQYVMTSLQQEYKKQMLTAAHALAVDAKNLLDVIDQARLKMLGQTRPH

[4] = system: Fibrinogen (Alexa647-labelled); assay: fibrinogen binders on compound microarrays, profiling panel, artefact control for SMM control-protein annotation, biochemical, small-molecule microarray, 635/667 nm fluorescence (AID 1131); conditions: fibrinogen-A647 binding fluorescence, higher = more signal;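 note: z-score merges 667 nm fluorescence with per-spot signal-to-noise over triplicate slides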
[5] = target: Follistatin (Homo sapiens) (UniProt P19883); assay: follistatin binders on small-molecule microarrays, primary screen, biochemical, small-molecule microarray, 635/667 nm fluorescence (AID 1132); conditions: FST binding, 635 nm fluorescence, higher = more signal
Follistatin (Homo sapiens), sequence (P19883 whole entry, looked up): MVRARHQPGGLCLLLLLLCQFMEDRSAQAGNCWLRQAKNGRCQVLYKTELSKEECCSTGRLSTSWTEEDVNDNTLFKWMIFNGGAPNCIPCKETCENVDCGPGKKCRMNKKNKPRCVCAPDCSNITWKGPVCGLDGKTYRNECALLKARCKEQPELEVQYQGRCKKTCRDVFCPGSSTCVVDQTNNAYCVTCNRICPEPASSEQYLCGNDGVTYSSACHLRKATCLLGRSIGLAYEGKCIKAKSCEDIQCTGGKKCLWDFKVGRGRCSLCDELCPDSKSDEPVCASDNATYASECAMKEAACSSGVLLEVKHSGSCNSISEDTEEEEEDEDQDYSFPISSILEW

[6] = target: Fibroblast growth factor 2 (Homo sapiens) (UniProt P09038); assay: FGF2 binders on small-molecule microarrays, primary screen, biochemical, small-molecule microarray, 635/667 nm fluorescence (AID 1133); conditions: small-molecule microarray binding, FGF2, fluorescence 635/667; higher = more signal
Fibroblast growth factor 2 (Homo sapiens), sequence (P09038 whole entry, looked up): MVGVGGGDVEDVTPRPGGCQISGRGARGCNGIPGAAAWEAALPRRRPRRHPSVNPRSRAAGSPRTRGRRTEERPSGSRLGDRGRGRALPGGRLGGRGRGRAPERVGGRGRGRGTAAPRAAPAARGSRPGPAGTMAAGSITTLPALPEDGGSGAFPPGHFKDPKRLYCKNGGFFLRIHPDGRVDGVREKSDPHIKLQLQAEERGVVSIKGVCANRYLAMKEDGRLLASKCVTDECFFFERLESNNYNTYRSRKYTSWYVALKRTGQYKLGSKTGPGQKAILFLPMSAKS

[7] = mitochondrial membrane potential change in A549 cells, profiling panel, cell-based, JC-1 fluorescence, basal, 24 h, 100 nL (AID 1138); conditions: higher = more signal;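 note: A549 lung adenocarcinoma cells under basal conditions with no added stimulus; test concentration not given here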
Lefty1 = Lefty1 binders on small-molecule microarrays, primary screen, biochemical, small-molecule microarray, 635/667 nm fluorescence (AID 1139); conditions: small-molecule microarray binding, fluorescence 635/667; higher = more signal
[8] = system: wheat germ agglutinin (Triticum aestivum), Alexa647-labelled; assay: wheat germ agglutinin binders on compound microarrays, profiling panel, artefact control for SMM control-protein annotation, biochemical, small-molecule microarray, 635/667 nm fluorescence (AID 1140); conditions: WGA-A647 binding, 635 nm fluorescence, higher = more signal;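 note: score merges 667 nm feature emission with signal to noise over triplicate slides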
[9] = target: Luciferin 4-monooxygenase (Photinus pyralis) (UniProt P08659); assay: firefly luciferase enzyme inhibitors, primary screen, biochemical, luminescence, purified enzyme, 2006 set (AID 1141); conditions: SteadyGlo luminescence, 30 min, higher = more signal, called active from +8 up or from −8 down;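 note: cell-free assay with purified firefly luciferase at 100 ng per well in PBS; test concentration not given here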
Luciferin 4-monooxygenase (Photinus pyralis), sequence (P08659 whole entry, looked up): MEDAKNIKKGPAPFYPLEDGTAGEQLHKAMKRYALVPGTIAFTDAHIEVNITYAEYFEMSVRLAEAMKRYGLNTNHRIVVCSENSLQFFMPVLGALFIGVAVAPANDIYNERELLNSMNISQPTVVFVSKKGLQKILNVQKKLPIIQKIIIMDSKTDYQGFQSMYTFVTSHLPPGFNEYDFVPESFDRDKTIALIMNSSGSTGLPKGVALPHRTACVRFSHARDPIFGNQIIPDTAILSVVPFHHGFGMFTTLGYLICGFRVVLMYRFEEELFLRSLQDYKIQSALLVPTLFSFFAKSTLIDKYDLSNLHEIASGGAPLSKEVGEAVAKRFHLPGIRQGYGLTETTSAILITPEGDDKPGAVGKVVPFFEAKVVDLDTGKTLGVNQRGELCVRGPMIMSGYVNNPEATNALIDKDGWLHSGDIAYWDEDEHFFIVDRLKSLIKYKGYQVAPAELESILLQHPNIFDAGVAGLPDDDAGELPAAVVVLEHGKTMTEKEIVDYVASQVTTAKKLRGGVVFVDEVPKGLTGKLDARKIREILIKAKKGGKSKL

[10] = system: Wnt5a (protein binding on small-molecule microarray); assay: Wnt5a binders on small-molecule microarray, primary screen, biophysical, 635/667 nm fluorescence (AID 1142); conditions: 635 nm fluorescence, higher = more signal;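 note: fluorescence read at 667 nm with signal to noise per printed feature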
[11] = cell viability in Huh7 cells, primary screen, cytotoxicity control for HCV replication inhibitor project, CellTiter-Glo luminescence, basal, 48 h (AID 1143); conditions: Huh7 HCV replicon, higher = more signal, called active from +8 up or from −8 down;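 note: Huh7 hepatoma cells carrying a hepatitis C replication reporter with no stimulus; test concentration not given here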
[12] = P. aeruginosa biofilm formation inhibitors, primary screen, PAO1 strain, BacTiter-Glo luminescence, LB-PBS (AID 1144); conditions: 12 h, higher = more signal
[13] = CREB reporter modulators without forskolin, primary screen, cell-based, PC12, CRE-LacZ reporter, unstimulated (AID 1145); conditions: no forskolin, luminescence, 4.5 h, higher = more signal, called active from +8 up or from −8 down
[14] = CREB reporter modulators under forskolin, primary screen, cell-based, PC12, CRE-LacZ reporter, forskolin-stimulated (AID 1146); conditions: luminescence, 4.5 h, higher = more signal, called active from +8 up or from −8 down;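 note: PC12 cells with 6xCRE LacZ reporter stimulated by forskolin 10 µM; beta-galactosidase reporter signal reflecting CREB driven transcription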
[15] = target: Streptavidin (Streptomyces avidinii) (UniProt P22629); assay: streptavidin binders on small-molecule microarray, primary screen, artefact control for SMM compound annotation, biophysical, 635/667 nm fluorescence (AID 1147); conditions: streptavidin binding, higher = more signal;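 note: signal reflects streptavidin binding to arrayed compounds as a control protein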
Streptavidin (Streptomyces avidinii), sequence (P22629 whole entry, looked up): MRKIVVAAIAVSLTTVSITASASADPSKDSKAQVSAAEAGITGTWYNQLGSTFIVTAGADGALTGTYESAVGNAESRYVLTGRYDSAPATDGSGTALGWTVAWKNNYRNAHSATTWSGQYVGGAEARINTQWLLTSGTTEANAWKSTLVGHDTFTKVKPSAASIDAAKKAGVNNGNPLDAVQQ

[16] = small-molecule binders of probe aInhba, primary screen, biochemical, small-molecule microarray, 635/667 nm fluorescence (AID 1148); conditions: higher = more signal;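 note: score merges 667nm spot fluorescence with signal-to-noise for antibody binding to printed compounds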
Torsin-1A (Homo sapiens) [17] = target: Torsin-1A (Homo sapiens) (UniProt O14656); assay: torsin A binders from cell lysate, primary screen, small-molecule microarray, wild-type, 635/667 nm (AID 1149); conditions: COS7 hTOR1A-WT lysate, 635 nm fluorescence, higher = more signal
Torsin-1A (Homo sapiens), sequence (O14656 whole entry, looked up): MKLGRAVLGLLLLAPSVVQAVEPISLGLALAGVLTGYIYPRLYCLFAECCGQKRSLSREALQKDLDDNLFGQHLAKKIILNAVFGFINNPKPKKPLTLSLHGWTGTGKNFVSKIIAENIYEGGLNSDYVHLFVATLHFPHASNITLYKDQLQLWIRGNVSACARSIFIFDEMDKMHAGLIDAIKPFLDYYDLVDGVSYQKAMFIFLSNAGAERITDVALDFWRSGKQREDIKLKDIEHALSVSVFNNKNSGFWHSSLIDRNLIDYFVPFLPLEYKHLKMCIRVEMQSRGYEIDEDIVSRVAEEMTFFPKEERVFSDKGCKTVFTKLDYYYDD

Torsin-1A (Homo sapiens) [18] = target: Torsin-1A (Homo sapiens) (UniProt O14656); assay: small-molecule binders of mutant TOR1A in lysate, primary screen, cell lysate, small-molecule microarray, COS7 lysate, 635/667 nm fluorescence (AID 1150); conditions: COS7 hTOR1A mutant lysate, 635 nm fluorescence, higher = more signal;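 note: score pools 667 nm emission and signal to noise measuring lysate protein binding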
[19] = system: Sonic hedgehog protein (Shh); assay: small-molecule binders of Shh protein, primary screen, biochemical, small-molecule microarray, 635/667 nm fluorescence (AID 1151); conditions: small-molecule microarray binding, 635 nm fluorescence; higher = more signal;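 note: Shh protein binding to compounds spotted on small-molecule microarray slides; score combines spot fluorescence intensity with signal-to-noise across triplicate slides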

Compound | composite z-score [1] | composite z-score [2] | composite z-score [3] | composite z-score [4] | composite z-score [5] | composite z-score [6] | z-score [7] | composite z-score (Lefty1) | composite z-score [8] | z-score [9] | composite z-score [10] | z-score [11] | z-score [12] | z-score [13] | z-score [14] | composite z-score [15] | composite z-score [16] | composite z-score (Torsin-1A (Homo sapiens) [17]) | composite z-score (Torsin-1A (Homo sapiens) [18]) | composite z-score [19]
C=C(CCCC)/C(=C/C[C@H](OC(C)=O)c1ccc(OCCO)cc1)c1cc(C(=O)OC)ccc1OC | 0.124 | 1.04 | 0.667 | 0.046 | 0.935 | 0.103 | 1.78 | 0.929 | 0.775 | -1.69 (inactive) | 0.613 | -1.03 (inactive) | -0.8 (inactive) | 8.05 (active) | -0.499 (inactive) | 0.156 | 0.0363 | -0.453 | 0.886 | 0.803
[N-]=[N+]=Nc1ccccc1C[C@]1(C(=O)O)N=C(c2ccc(OCCCO)cc2)O[C@H]1c1ccccc1 | 0.133 | 0.612 | -0.0641 | 0.282 | 0.968 | -0.619 | 0.12 | -0.605 | 0.801 | -3.91 (inactive) | 0.0269 | -0.218 (inactive) | -0.54 (inactive) | 2.53 (inactive) | -0.522 (inactive) | 0.261 | 0.189 | 1.05 | 1.45 | -0.536
C=C/C=C/[C@@H]1C(=C)CN([C@@H](Cc2ccccc2)C(=O)OC)[C@H]1[C@@H](O)Cc1ccccc1 | 0.507 | 1.07 | 0.507 | 0.807 | 0.818 | 0.227 | 0.718 | 0.446 | 0.635 | -0.053 (inactive) | -0.0425 | -0.342 (inactive) | -0.428 (inactive) | 3.38 (inactive) | 2.05 (inactive) | 0.185 | -0.0418 | 0.218 | 0.795 | 0.949
O=C1OCCC/C=C\[C@H]2OC34C=CCN(c5ccc6ccccc6c5)C(=O)[C@H]3N(CCCO)C(=O)[C@@H]4C12 (stereo not given in full) | 1.09 | -0.0247 | 0.984 | -1.07 | -0.45 | -0.755 | 0.333 | -0.345 | 0.576 | -0.183 (inactive) | -0.482 | 0.187 (inactive) | 2.06 (inactive) | 2.9 (inactive) | -0.942 (inactive) | -1.3 | -0.21 | -0.553 | -1.1 | -0.339
NC(=O)[C@@H]1[C@H]2C(=O)O[C@H](c3ccccc3)[C@H](c3ccccc3)N2[C@H](c2ccc(OCCO)cc2)[C@@]12C(=O)Nc1ccc(C#CCCO)cc12 | 2.24 | 0.988 | 0.215 | 0.639 | 0.89 | 0.396 | -0.399 | -0.143 | 0.659 | -2.01 (inactive) | 0.257 | -0.952 (inactive) | -0.807 (inactive) | -0.0515 (inactive) | -0.195 (inactive) | 0.958 | -0.0736 | 0.632 | -0.565 | 0.0995
